{"source": "the supplement of paper PMC8728848", "binders": {"B1": {"name": "Cohesin-marm-DC-ASGPR (protein)", "chain": "LDITSHHHHHHDDLDAVRIKVDTVNAKPGDTVRIPVRFSGIPSKGIANCDFVYSYDPNVLEIIEIEPGDIIVDPNPDKSFDTAVYPDRKIIVFLFAEDSGTGAYAITKDGVFATIVAKVKEGAPNGLSVIKFVEVGGFANNDLVEQKTQFFDGGVNVGDTTEPATPTTPVTTPTTTDDLDAASSKFQRDLVTLRTDFSNFTSNTLAEIQALTSQGSSLQETIASLKAEVEGHKQELQAGASELQEHNKQKAHLGRCPHTCVCPSSFVCVPVHSEILLRVQQLVQDLNKLSCQVAILKNNATTERTCCPINWVEHQGSCYWFSRSGKTWPEAERYCQLENTHLVVINSREEQNFVQAHLGSAYTWMGLSDPEGVWKWVDGTDYSSGFQNWKPGQPDDWQGHGLGGGEDCAHFHPDGRWNDDVCQRSYHWVCEAGLTQASQDSHAS"}}, "test_in_all_cases": "glycan array binding signal (z-score within array); higher = stronger binding", "details_in_all_cases": "glycan notation: IUPAC condensed, linker removed", "key": {"[1]": {"biological_target": "Fuc(a1-2)Gal(b1-4)GlcNAc(b1-2)[Fuc(a1-2)Gal(b1-4)GlcNAc(b1-4)]Man(a1-3)[Fuc(a1-2)Gal(b1-4)GlcNAc(b1-2)Man(a1-6)]Man(b1-4)GlcNAc(b1-4)GlcNAc", "summary_of_the_method": "(§1)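 Glycan array data came from 3228 arrays in the Consortium for Functional Glycomics database, and only arrays with an available protein sequence were kept. Glycan names were put into IUPAC-condensed notation, and columns mapping to the same glycan were averaged. The binding signal is a within-array Z-score, averaged across arrays of one protein sequence run at different concentrations or buffers and across linkers. A negative Z-score can be read as non-binding.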"}, "[2]": {"biological_target": "Fuc(a1-2)Gal(b1-4)GlcNAc(b1-3)[Fuc(a1-2)Gal(b1-4)GlcNAc(b1-6)]GalNAc", "summary_of_the_method": "as §1"}, "[3]": {"biological_target": "Fuc(a1-2)Gal(b1-4)GlcNAc(b1-6)GalNAc", "summary_of_the_method": "as §1"}, "[4]": {"biological_target": "Fuc(a1-2)[Gal(a1-3)]Gal(b1-3)GlcNAc(b1-6)GalNAc", "summary_of_the_method": "as §1"}, "[5]": {"biological_target": "Fuc(a1-2)[Gal(a1-3)]Gal(b1-4)GlcNAc", "summary_of_the_method": "as §1"}, "[6]": {"biological_target": "Fuc(a1-2)[Gal(a1-3)]Gal(b1-4)GlcNAc(b1-2)Man", "summary_of_the_method": "as §1"}, "[7]": {"biological_target": "Fuc(a1-2)[Gal(a1-3)]Gal(b1-4)GlcNAc(b1-3)[Fuc(a1-2)[Gal(a1-3)]Gal(b1-4)GlcNAc(b1-6)]GalNAc", "summary_of_the_method": "as §1"}, "[8]": {"biological_target": "Fuc(a1-2)[GalNAc(a1-3)]Gal(b1-4)GlcNAc(b1-6)GalNAc", "summary_of_the_method": "as §1"}, "[9]": {"biological_target": "Fuc(a1-2)[GalNAc(a1-4)]Gal(b1-4)GlcNAc", "summary_of_the_method": "as §1"}, "[10]": {"biological_target": "Gal(a1-4)Gal(b1-4)GlcNAc(b1-2)Man(a1-3)[Gal(a1-4)Gal(b1-4)GlcNAc(b1-2)Man(a1-6)]Man(b1-4)GlcNAc(b1-4)GlcNAc", "summary_of_the_method": "as §1"}, "Gal(b1-3)Gal": {"biological_target": "Gal(b1-3)Gal", "summary_of_the_method": "as §1"}, "[11]": {"biological_target": "Gal(b1-3)GlcNAc(b1-6)[Gal(b1-3)]GalNAc", "summary_of_the_method": "as §1"}, "[12]": {"biological_target": "Gal(b1-3)[Fuc(a1-4)]GlcNAc(b1-2)Man(a1-3)[Gal(b1-3)[Fuc(a1-4)]GlcNAc(b1-2)Man(a1-6)]Man(b1-4)GlcNAc(b1-4)[Fuc(a1-6)]GlcNAc", "summary_of_the_method": "as §1"}, "[13]": {"biological_target": "Gal(b1-4)GlcNAc(b1-2)Man(a1-3)[Gal(b1-4)GlcNAc(b1-2)Man(a1-6)]Man(b1-4)GlcNAc(b1-4)GlcNAc", "summary_of_the_method": "as §1"}, "[14]": {"biological_target": "Gal(b1-4)GlcNAc(b1-2)Man(a1-3)[GlcNAc(b1-4)][Gal(b1-4)GlcNAc(b1-2)Man(a1-6)]Man(b1-4)GlcNAc(b1-4)GlcNAc", "summary_of_the_method": "as §1"}, "[15]": {"biological_target": "Gal(b1-4)GlcNAc(b1-2)[Gal(b1-4)GlcNAc(b1-4)]Man(a1-3)[GlcNAc(b1-4)][Gal(b1-4)GlcNAc(b1-2)[Gal(b1-4)GlcNAc(b1-6)]Man(a1-6)]Man(b1-4)GlcNAc(b1-4)GlcNAc", "summary_of_the_method": "as §1"}, "[16]": {"biological_target": "Gal(b1-4)GlcNAc(b1-2)[Gal(b1-4)GlcNAc(b1-6)]Man(a1-6)[GlcNAc(b1-4)][Gal(b1-4)GlcNAc(b1-2)Man(a1-3)]Man(b1-4)GlcNAc(b1-4)GlcNAc", "summary_of_the_method": "as §1"}, "[17]": {"biological_target": "Gal(b1-4)GlcNAc(b1-3)Gal(b1-4)GlcNAc(b1-3)Gal(b1-4)GlcNAc(b1-2)Man(a1-3)[Gal(b1-4)GlcNAc(b1-3)Gal(b1-4)GlcNAc(b1-3)Gal(b1-4)GlcNAc(b1-2)Man(a1-6)]Man(b1-4)GlcNAc(b1-4)GlcNAc", "summary_of_the_method": "as §1"}, "[18]": {"biological_target": "Gal(b1-4)GlcNAc(b1-3)Gal(b1-4)GlcNAc(b1-3)Gal(b1-4)GlcNAc(b1-3)Gal(b1-4)GlcNAc(b1-2)[Gal(b1-4)GlcNAc(b1-3)Gal(b1-4)GlcNAc(b1-3)Gal(b1-4)GlcNAc(b1-3)Gal(b1-4)GlcNAc(b1-6)]Man(a1-6)[Gal(b1-4)GlcNAc(b1-3)Gal(b1-4)GlcNAc(b1-3)Gal(b1-4)GlcNAc(b1-3)Gal(b1-4)GlcNAc(b1-2)Man(a1-3)]Man(b1-4)GlcNAc(b1-4)[Fuc(a1-6)]GlcNAc", "summary_of_the_method": "as §1"}, "[19]": {"biological_target": "Gal(b1-4)GlcNAc(b1-3)Gal(b1-4)GlcNAc(b1-3)Gal(b1-4)GlcNAc(b1-3)Gal(b1-4)GlcNAc(b1-3)Gal(b1-4)GlcNAc(b1-3)Gal(b1-4)GlcNAc(b1-2)Man(a1-3)[Gal(b1-4)GlcNAc(b1-3)Gal(b1-4)GlcNAc(b1-3)Gal(b1-4)GlcNAc(b1-3)Gal(b1-4)GlcNAc(b1-3)Gal(b1-4)GlcNAc(b1-3)Gal(b1-4)GlcNAc(b1-2)Man(a1-6)]Man(b1-4)GlcNAc(b1-4)GlcNAc", "summary_of_the_method": "as §1"}, "Gal3S(b1-4)Glc6S": {"biological_target": "Gal3S(b1-4)Glc6S", "summary_of_the_method": "as §1"}, "Gal6S(b1-4)GlcNAc6S": {"biological_target": "Gal6S(b1-4)GlcNAc6S", "summary_of_the_method": "as §1"}, "GalNAc(a1-3)Gal": {"biological_target": "GalNAc(a1-3)Gal", "summary_of_the_method": "as §1"}, "GalNAc(a1-3)GalNAc": {"biological_target": "GalNAc(a1-3)GalNAc", "summary_of_the_method": "as §1"}, "GalNAc(b1-3)GalNAc": {"biological_target": "GalNAc(b1-3)GalNAc", "summary_of_the_method": "as §1"}, "GalNAc(b1-4)GlcNAc": {"biological_target": "GalNAc(b1-4)GlcNAc", "summary_of_the_method": "as §1"}, "[20]": {"biological_target": "GalNAc(b1-4)GlcNAc(b1-2)Man", "summary_of_the_method": "as §1"}, "GalNAc(b1-4)GlcNAc6S": {"biological_target": "GalNAc(b1-4)GlcNAc6S", "summary_of_the_method": "as §1"}, "GalNAc(b1-6)GalNAc": {"biological_target": "GalNAc(b1-6)GalNAc", "summary_of_the_method": "as §1"}, "GlcA(b1-3)Gal": {"biological_target": "GlcA(b1-3)Gal", "summary_of_the_method": "as §1"}, "[21]": {"biological_target": "GlcNAc(a1-4)Gal(b1-3)GlcNAc", "summary_of_the_method": "as §1"}}, "note": "This is one part of a sample in which the strongest signals are shown more often than they occur."}
{"binder": "B1", "values": [{"measurement": "glycan array binding signal (z-score)", "setting": "[1]", "result": -0.267}, {"measurement": "glycan array binding signal (z-score)", "setting": "[2]", "result": -0.236}, {"measurement": "glycan array binding signal (z-score)", "setting": "[3]", "result": 4.84}, {"measurement": "glycan array binding signal (z-score)", "setting": "[4]", "result": 4.11}, {"measurement": "glycan array binding signal (z-score)", "setting": "[5]", "result": -0.282}, {"measurement": "glycan array binding signal (z-score)", "setting": "[6]", "result": -0.239}, {"measurement": "glycan array binding signal (z-score)", "setting": "[7]", "result": -0.22}, {"measurement": "glycan array binding signal (z-score)", "setting": "[8]", "result": 4.32}, {"measurement": "glycan array binding signal (z-score)", "setting": "[9]", "result": 4.11}, {"measurement": "glycan array binding signal (z-score)", "setting": "[10]", "result": -0.267}, {"measurement": "glycan array binding signal (z-score)", "setting": "Gal(b1-3)Gal", "result": -0.286}, {"measurement": "glycan array binding signal (z-score)", "setting": "[11]", "result": -0.272}, {"measurement": "glycan array binding signal (z-score)", "setting": "[12]", "result": -0.265}, {"measurement": "glycan array binding signal (z-score)", "setting": "[13]", "result": -0.277}, {"measurement": "glycan array binding signal (z-score)", "setting": "[14]", "result": -0.308}, {"measurement": "glycan array binding signal (z-score)", "setting": "[15]", "result": -0.268}, {"measurement": "glycan array binding signal (z-score)", "setting": "[16]", "result": -0.307}, {"measurement": "glycan array binding signal (z-score)", "setting": "[17]", "result": -0.177}, {"measurement": "glycan array binding signal (z-score)", "setting": "[18]", "result": -0.272}, {"measurement": "glycan array binding signal (z-score)", "setting": "[19]", "result": -0.295}, {"measurement": "glycan array binding signal (z-score)", "setting": "Gal3S(b1-4)Glc6S", "result": -0.141}, {"measurement": "glycan array binding signal (z-score)", "setting": "Gal6S(b1-4)GlcNAc6S", "result": -0.295}, {"measurement": "glycan array binding signal (z-score)", "setting": "GalNAc(a1-3)Gal", "result": 4.28}, {"measurement": "glycan array binding signal (z-score)", "setting": "GalNAc(a1-3)GalNAc", "result": -0.266}, {"measurement": "glycan array binding signal (z-score)", "setting": "GalNAc(b1-3)GalNAc", "result": -0.307}, {"measurement": "glycan array binding signal (z-score)", "setting": "GalNAc(b1-4)GlcNAc", "result": 4.21}, {"measurement": "glycan array binding signal (z-score)", "setting": "[20]", "result": 4.13}, {"measurement": "glycan array binding signal (z-score)", "setting": "GalNAc(b1-4)GlcNAc6S", "result": 4.56}, {"measurement": "glycan array binding signal (z-score)", "setting": "GalNAc(b1-6)GalNAc", "result": -0.303}, {"measurement": "glycan array binding signal (z-score)", "setting": "GlcA(b1-3)Gal", "result": -0.309}, {"measurement": "glycan array binding signal (z-score)", "setting": "[21]", "result": -0.3}]}
